Data reported in ChEMBL document CHEMBL1961873, “Compounds: GSK PKIS; Assays: Nanosyn kinase panel” (2012).

What was measured:
[1] = target: T1, Inhibitor of nuclear factor kappa-B kinase subunit epsilon (Homo sapiens) (UniProt Q14164); settings: at 1 µM;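 also: reported values are averaged percent inhibition figures against human IKKε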
T1 sequence (whole entry): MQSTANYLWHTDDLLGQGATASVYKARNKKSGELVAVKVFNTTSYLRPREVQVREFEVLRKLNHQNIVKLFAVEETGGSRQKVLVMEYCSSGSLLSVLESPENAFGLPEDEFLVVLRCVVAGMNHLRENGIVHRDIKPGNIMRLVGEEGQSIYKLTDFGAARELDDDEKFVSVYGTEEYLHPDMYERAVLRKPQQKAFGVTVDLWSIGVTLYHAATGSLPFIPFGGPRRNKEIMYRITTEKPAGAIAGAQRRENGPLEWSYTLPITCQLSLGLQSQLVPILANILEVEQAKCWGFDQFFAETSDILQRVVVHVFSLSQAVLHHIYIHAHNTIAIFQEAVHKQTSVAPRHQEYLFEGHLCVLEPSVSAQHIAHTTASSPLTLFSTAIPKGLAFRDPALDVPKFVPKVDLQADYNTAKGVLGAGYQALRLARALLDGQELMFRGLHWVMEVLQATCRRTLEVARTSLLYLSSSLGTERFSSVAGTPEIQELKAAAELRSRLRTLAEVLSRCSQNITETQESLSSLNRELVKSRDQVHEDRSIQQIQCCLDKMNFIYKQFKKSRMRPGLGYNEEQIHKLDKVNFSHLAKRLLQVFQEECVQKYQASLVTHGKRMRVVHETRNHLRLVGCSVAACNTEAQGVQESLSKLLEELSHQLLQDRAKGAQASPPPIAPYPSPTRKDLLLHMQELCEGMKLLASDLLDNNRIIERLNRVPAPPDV

[2] = target: T2, Serine/threonine-protein kinase Nek1 (Homo sapiens) (UniProt Q96PY6); settings: at 0.1 µM
T2 sequence (whole entry): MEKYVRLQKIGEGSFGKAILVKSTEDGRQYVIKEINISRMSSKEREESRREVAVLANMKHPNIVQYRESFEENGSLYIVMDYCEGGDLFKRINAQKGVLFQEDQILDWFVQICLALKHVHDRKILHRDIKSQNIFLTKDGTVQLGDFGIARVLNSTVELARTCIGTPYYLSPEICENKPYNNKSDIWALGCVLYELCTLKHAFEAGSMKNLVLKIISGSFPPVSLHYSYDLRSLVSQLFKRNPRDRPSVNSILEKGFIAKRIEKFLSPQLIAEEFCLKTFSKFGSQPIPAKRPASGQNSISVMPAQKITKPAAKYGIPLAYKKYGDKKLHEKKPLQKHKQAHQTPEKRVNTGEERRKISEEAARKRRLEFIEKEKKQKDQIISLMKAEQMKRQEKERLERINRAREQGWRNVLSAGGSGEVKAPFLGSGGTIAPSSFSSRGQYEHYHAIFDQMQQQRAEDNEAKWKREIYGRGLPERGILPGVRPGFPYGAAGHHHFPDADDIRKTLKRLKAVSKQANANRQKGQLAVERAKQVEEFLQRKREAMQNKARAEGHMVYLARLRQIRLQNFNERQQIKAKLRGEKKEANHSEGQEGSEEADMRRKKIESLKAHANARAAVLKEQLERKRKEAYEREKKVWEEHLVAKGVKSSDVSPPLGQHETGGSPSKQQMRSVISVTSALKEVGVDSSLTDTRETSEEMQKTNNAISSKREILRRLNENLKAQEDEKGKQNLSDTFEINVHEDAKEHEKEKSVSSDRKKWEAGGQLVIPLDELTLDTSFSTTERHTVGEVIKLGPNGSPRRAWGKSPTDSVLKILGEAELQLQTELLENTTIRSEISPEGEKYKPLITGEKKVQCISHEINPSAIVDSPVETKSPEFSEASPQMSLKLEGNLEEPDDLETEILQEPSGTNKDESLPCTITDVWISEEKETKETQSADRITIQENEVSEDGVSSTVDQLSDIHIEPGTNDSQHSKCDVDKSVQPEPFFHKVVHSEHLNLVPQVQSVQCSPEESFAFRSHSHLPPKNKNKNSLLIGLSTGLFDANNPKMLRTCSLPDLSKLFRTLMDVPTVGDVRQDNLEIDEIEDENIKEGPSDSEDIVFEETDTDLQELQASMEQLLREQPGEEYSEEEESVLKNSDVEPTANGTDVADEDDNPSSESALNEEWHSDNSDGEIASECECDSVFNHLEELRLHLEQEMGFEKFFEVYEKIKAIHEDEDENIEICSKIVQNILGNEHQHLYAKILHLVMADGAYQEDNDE

[3] = target: T2, Serine/threonine-protein kinase Nek1 (Homo sapiens); settings: at 1 µM
[4] = target: T3, Serine/threonine-protein kinase Nek2 (Homo sapiens) (UniProt P51955); settings: at 0.1 µM
T3 sequence (whole entry): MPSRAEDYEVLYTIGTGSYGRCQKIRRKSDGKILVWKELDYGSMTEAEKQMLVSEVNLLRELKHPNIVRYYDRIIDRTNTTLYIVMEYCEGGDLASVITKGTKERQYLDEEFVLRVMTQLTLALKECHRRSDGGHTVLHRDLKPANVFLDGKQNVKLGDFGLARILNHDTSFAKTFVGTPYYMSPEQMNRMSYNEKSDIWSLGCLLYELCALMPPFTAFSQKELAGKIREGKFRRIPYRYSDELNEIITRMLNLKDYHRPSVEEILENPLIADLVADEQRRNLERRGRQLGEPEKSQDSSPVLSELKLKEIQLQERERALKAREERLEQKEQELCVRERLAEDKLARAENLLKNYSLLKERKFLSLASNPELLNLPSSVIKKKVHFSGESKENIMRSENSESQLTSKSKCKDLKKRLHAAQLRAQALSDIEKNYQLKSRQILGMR

[5] = target: T3, Serine/threonine-protein kinase Nek2 (Homo sapiens); settings: at 1 µM
[6] = target: Serine/threonine-protein kinase Nek6 (Homo sapiens) (UniProt Q9HC98); settings: at 0.1 µM
[7] = target: Serine/threonine-protein kinase Nek6 (Homo sapiens) (UniProt Q9HC98); settings: at 1 µM
[8] = target: Serine/threonine-protein kinase Nek7 (Homo sapiens) (UniProt Q8TDX7); settings: at 0.1 µM
[9] = target: Serine/threonine-protein kinase Nek7 (Homo sapiens) (UniProt Q8TDX7); settings: at 1 µM
[10] = target: T4, Serine/threonine-protein kinase Nek9 (Homo sapiens) (UniProt Q8TD19); settings: at 0.1 µM
T4 sequence (whole entry): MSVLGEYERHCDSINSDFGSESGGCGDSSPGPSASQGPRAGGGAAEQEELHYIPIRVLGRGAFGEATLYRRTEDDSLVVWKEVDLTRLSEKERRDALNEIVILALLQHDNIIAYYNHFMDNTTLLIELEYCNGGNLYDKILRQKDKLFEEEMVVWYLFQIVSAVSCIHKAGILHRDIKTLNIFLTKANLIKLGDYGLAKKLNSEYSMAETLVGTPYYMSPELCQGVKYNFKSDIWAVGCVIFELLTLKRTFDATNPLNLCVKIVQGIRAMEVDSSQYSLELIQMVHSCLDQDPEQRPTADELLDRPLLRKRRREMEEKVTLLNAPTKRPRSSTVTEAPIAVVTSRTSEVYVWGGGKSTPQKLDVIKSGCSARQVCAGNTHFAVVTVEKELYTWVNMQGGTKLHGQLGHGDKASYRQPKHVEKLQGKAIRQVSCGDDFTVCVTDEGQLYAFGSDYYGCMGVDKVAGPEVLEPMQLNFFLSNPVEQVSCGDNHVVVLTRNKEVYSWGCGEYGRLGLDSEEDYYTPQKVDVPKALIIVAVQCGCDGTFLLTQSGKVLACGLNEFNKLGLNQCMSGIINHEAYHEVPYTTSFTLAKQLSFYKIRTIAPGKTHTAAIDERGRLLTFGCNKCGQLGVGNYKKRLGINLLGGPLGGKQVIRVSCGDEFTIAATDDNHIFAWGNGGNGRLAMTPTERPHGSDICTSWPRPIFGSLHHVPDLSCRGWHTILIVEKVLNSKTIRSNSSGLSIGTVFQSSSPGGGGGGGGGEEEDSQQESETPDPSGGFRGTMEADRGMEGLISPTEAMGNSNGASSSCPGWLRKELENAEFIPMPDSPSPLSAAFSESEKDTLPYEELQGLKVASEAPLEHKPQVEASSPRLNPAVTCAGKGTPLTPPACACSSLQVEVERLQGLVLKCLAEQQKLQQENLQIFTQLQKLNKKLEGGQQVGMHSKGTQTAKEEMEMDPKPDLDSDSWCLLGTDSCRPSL

[11] = target: T4, Serine/threonine-protein kinase Nek9 (Homo sapiens); settings: at 1 µM
[12] = target: Serine/threonine-protein kinase PLK1 (Homo sapiens) (UniProt P53350); settings: at 0.1 µM
[13] = target: Serine/threonine-protein kinase PLK1 (Homo sapiens) (UniProt P53350); settings: at 1 µM
[14] = target: T5, Dual specificity protein kinase TTK (Homo sapiens) (UniProt P33981); settings: at 0.1 µM
T5 sequence (whole entry): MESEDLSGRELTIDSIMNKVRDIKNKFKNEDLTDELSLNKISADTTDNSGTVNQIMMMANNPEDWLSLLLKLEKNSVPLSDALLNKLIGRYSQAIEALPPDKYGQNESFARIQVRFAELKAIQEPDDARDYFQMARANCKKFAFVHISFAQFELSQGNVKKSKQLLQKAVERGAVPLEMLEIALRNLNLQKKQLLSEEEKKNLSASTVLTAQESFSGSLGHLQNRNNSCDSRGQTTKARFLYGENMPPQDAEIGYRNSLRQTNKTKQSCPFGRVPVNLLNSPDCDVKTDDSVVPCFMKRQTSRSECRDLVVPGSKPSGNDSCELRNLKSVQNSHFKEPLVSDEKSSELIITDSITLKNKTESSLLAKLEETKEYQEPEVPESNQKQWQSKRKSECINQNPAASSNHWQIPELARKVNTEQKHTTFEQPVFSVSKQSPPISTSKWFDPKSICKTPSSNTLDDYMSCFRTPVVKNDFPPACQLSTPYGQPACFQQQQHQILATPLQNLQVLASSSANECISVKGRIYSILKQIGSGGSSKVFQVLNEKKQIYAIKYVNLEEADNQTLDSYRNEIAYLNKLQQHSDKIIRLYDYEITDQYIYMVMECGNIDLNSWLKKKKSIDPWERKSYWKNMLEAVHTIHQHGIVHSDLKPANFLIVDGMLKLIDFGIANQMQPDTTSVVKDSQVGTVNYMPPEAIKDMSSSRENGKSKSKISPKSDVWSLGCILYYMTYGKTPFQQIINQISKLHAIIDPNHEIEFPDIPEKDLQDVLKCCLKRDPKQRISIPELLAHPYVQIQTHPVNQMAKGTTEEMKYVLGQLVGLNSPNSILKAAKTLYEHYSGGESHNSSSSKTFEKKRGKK

[15] = tested on: T6, Receptor-type tyrosine-protein kinase FLT3 (Homo sapiens), P36888 [D835Y]; settings: at 1 µM
T6 sequence (whole entry): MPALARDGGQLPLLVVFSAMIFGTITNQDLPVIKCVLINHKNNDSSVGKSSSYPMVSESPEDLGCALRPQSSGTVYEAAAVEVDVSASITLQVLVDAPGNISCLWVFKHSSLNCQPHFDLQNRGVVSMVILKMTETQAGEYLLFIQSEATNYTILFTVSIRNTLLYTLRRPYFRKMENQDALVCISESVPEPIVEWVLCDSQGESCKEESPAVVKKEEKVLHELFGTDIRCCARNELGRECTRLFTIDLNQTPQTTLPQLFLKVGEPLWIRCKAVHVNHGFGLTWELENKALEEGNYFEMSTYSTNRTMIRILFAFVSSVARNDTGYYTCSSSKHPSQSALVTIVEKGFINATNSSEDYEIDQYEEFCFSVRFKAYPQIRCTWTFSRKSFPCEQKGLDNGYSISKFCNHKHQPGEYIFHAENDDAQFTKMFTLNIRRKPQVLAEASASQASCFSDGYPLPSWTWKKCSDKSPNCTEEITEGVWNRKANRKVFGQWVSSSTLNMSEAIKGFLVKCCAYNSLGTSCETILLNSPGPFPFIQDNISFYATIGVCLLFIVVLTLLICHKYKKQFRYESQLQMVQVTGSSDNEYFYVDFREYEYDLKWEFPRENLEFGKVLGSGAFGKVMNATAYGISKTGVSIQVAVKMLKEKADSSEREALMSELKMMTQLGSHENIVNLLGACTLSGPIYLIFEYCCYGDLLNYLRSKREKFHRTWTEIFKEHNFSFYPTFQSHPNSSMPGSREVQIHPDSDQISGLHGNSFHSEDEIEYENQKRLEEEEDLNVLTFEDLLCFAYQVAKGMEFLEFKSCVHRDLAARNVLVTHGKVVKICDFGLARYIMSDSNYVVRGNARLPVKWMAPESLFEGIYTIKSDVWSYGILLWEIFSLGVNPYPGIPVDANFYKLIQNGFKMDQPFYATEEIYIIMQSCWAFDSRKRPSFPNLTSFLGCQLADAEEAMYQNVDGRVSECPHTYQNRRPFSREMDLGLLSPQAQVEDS

[16] = target: Vascular endothelial growth factor receptor 3 (Homo sapiens) (UniProt P35916); settings: at 0.1 µM
[17] = target: Vascular endothelial growth factor receptor 3 (Homo sapiens) (UniProt P35916); settings: at 1 µM
[18] = target: Macrophage colony-stimulating factor 1 receptor (Homo sapiens) (UniProt P07333); settings: at 0.1 µM
[19] = target: Macrophage colony-stimulating factor 1 receptor (Homo sapiens) (UniProt P07333); settings: at 1 µM
[20] = target: Tyrosine-protein kinase Fyn (Homo sapiens) (UniProt P06241); settings: at 0.1 µM
Tyrosine-protein kinase Fyn (Homo sapiens), sequence (P06241 2-537 limits assumed): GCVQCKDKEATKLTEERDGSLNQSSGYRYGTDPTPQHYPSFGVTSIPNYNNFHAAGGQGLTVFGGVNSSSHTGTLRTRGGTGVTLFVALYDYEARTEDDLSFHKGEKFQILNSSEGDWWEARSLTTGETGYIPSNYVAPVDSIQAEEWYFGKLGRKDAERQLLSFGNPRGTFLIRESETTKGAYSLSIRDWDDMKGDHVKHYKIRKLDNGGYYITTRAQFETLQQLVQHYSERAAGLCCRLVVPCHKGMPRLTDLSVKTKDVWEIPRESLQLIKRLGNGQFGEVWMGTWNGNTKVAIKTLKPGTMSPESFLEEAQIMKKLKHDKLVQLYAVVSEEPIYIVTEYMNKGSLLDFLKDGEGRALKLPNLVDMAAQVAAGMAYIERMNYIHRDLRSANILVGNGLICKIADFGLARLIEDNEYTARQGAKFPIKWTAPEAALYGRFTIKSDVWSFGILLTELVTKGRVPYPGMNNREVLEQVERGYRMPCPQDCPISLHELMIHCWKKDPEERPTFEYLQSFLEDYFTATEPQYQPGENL

Serine/threonine-protein kinase Nek7 (Homo sapiens), sequence (Q8TDX7 whole entry, looked up): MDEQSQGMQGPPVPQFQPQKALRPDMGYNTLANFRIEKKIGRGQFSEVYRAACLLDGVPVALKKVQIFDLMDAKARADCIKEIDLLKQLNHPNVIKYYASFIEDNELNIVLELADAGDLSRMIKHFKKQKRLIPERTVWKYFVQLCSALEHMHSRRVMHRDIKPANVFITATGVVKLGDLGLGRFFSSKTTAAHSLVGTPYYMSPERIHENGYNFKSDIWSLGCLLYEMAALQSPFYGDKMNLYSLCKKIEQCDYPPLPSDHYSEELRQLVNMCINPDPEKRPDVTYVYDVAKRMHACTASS
Vascular endothelial growth factor receptor 3 (Homo sapiens), sequence (P35916 whole entry): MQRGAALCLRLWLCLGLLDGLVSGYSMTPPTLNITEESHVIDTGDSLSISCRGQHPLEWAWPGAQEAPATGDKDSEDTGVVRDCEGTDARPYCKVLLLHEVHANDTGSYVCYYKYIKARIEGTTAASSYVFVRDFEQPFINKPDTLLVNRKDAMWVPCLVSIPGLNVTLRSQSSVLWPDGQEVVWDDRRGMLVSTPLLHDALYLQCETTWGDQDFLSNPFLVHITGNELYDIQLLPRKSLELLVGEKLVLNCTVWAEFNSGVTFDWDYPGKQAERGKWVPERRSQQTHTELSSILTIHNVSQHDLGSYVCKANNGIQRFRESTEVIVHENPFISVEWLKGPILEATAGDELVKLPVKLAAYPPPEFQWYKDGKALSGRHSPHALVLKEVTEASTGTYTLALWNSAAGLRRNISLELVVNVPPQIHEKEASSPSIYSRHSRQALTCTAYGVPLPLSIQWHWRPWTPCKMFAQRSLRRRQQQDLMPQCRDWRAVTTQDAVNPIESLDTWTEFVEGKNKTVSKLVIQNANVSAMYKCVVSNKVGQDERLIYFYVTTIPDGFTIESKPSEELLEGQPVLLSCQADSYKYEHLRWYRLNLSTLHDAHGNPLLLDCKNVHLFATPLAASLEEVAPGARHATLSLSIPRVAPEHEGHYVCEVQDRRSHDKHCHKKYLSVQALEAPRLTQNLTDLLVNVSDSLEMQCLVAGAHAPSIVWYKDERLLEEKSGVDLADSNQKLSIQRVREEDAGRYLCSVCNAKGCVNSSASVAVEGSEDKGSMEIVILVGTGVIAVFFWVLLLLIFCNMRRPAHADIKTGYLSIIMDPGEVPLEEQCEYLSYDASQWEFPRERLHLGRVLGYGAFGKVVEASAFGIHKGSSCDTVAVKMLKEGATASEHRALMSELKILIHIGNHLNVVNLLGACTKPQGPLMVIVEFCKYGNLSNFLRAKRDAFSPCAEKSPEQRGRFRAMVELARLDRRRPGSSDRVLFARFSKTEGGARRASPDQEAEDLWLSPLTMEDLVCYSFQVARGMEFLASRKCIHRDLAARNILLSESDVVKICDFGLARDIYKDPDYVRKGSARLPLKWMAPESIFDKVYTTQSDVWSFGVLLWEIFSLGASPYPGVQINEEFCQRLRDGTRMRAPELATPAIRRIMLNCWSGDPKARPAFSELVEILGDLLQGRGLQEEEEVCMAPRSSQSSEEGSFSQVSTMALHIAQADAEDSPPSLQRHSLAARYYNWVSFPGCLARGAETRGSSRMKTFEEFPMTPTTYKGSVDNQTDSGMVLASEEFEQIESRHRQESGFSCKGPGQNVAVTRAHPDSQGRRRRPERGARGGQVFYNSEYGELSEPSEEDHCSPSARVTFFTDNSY
Serine/threonine-protein kinase Nek6 (Homo sapiens), sequence (Q9HC98 whole entry): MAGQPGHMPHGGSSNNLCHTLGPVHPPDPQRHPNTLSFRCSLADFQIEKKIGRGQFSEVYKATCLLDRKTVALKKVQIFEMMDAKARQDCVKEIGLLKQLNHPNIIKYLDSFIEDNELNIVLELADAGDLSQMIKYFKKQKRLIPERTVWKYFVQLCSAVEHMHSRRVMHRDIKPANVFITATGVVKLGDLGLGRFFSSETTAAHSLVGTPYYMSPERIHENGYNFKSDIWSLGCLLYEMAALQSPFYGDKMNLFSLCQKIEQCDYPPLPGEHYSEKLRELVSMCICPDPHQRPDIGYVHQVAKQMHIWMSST
Macrophage colony-stimulating factor 1 receptor (Homo sapiens), sequence (P07333 whole entry): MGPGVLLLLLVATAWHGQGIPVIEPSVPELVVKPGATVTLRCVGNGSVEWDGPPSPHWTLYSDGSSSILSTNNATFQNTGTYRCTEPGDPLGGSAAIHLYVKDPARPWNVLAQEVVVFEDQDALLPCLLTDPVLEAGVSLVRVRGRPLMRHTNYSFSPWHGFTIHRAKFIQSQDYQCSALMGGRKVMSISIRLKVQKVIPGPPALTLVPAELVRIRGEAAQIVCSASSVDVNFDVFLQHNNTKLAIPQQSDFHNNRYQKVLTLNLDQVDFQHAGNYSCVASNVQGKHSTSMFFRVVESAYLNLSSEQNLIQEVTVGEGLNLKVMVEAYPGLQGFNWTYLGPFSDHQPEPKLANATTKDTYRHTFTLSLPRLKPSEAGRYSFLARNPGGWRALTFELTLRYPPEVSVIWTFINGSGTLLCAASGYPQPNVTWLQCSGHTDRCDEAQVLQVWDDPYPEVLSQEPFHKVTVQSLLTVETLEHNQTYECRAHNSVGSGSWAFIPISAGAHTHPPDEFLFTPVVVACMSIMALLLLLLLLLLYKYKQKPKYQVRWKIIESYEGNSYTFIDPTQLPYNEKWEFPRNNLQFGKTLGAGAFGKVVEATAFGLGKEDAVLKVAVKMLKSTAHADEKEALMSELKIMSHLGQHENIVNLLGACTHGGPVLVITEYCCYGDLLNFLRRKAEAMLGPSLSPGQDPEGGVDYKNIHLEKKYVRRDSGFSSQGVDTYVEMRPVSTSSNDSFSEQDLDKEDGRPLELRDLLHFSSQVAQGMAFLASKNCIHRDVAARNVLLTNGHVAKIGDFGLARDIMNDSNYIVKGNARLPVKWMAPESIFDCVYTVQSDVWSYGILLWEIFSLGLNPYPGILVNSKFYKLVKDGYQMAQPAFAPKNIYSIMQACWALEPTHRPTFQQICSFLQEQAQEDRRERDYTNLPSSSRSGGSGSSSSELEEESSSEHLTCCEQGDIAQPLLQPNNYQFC
Serine/threonine-protein kinase PLK1 (Homo sapiens), sequence (P53350 whole entry): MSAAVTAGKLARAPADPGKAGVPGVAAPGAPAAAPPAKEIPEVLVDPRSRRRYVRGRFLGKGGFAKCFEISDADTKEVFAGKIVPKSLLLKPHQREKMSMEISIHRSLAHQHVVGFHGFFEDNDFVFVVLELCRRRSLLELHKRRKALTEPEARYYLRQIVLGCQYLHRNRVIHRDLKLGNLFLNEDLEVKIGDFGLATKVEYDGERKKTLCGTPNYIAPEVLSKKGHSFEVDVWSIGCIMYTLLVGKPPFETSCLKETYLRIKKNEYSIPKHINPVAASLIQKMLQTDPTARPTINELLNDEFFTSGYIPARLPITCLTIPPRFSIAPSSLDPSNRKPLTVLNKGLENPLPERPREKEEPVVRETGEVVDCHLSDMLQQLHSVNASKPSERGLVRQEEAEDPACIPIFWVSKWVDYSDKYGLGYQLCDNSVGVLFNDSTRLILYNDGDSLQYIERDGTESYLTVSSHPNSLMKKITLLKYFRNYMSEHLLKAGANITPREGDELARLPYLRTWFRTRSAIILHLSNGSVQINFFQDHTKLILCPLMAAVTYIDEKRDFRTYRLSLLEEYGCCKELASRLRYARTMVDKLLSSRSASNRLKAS

SMILES | inhibition [1] | inhibition [2] | inhibition [3] | inhibition [4] | inhibition [5] | inhibition [6] | inhibition [7] | inhibition [8] | inhibition [9] | inhibition [10] | inhibition [11] | inhibition [12] | inhibition [13] | inhibition [14] | inhibition [15] | inhibition [16] | inhibition [17] | inhibition [18] | inhibition [19] | inhibition [20]
COC(=O)Nc1nc2cc(Oc3ccc(NC(=O)Nc4ccccc4)cc3)ccc2[nH]1 | 5.8% | 1.46% | 1.92% | 3.05% | 1.76% | 3.54% | 0.95% | 2.02% | 1.72% | 4.39% | 6.76% | 2.19% | 4.22% | 6.44% | 2.44% | 1.7% | -0.36% | 11.4% | 21.8% | 0.67%
CCCNc1cccc(-n2ncc3c(N/N=C/c4ccncc4)ncnc32)c1 | 13.4% | 0.28% | 7.87% | -1.07% | 0.85% | 4.08% | 2.63% | -1.02% | -0.91% | 1.01% | 0.45% | -0.12% | 0.93% | 4% | 31.9% | 11.3% | 40.7% | 3.81% | 17.6% | 8.6%
NS(=O)(=O)c1ccc(N/N=C2\C(=O)Nc3cccc(CCc4ccncc4)c32)cc1 | 3.03% | 2.1% | 1.7% | 1.25% | 0.63% | -2.2% | -0.1% | 0.71% | 0.86% | 2.93% | -6.07% | -0.07% | 1.59% | 20.8% | 64% | 30.1% | 47.9% | 39.9% | 46.2% | 2.64%
